Reference: article PMC7862700, “An all-to-all approach to the identification of sequence-specific readers for epigenetic DNA modifications on cytosine”

Legend:
Experiment in all cases: DAPPL (digital affinity profiling via proximity ligation, sequencing); 10 mM Tris-HCl pH 7.5, 50 mM NaCl, 1 mM DTT, 4% glycerol, room temperature, 30 min; GST-TFs on glutathione beads, 16-mer random dsDNA library, 0.1% formaldehyde crosslink after washing; high values mean tight binding
Conditions in all cases: protein: recombinant; tags: N-terminal GST; dsDNA, one strand shown
[1] = target: T1, FLI1 (Homo sapiens, UniProt Q01543 1-452)
T1 sequence: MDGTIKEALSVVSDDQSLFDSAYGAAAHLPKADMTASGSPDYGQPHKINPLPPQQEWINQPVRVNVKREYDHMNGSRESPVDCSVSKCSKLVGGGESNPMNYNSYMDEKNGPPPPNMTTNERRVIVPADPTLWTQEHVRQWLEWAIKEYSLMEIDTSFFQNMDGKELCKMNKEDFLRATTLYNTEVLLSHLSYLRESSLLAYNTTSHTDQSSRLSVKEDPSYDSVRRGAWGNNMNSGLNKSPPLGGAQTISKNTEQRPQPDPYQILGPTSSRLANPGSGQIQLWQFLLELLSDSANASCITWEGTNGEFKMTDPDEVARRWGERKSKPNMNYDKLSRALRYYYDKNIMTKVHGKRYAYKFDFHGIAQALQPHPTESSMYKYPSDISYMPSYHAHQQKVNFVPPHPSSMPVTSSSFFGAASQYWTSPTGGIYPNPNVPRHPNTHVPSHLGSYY
How it was run: (§1)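 Human transcription factors fused to GST were expressed in yeast, captured on glutathione beads, given DNA barcodes and pooled with a GST-only negative control. Pools were incubated with 200 nmole of a 16-mer random double-stranded DNA library in Tris/NaCl/DTT/glycerol buffer at room temperature for 30 min. They were then washed, crosslinked with 0.1% formaldehyde, proximity-ligated (BsaI/T4 ligase, 1 h, 37 °C), PCR-amplified and sequenced on an Illumina NextSeq500. Binding signal is each 6-mer's read frequency for a factor divided by its frequency for the GST control.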

[2] = target: T2, ELK1 (Homo sapiens, UniProt P19419 1-428)
T2 sequence: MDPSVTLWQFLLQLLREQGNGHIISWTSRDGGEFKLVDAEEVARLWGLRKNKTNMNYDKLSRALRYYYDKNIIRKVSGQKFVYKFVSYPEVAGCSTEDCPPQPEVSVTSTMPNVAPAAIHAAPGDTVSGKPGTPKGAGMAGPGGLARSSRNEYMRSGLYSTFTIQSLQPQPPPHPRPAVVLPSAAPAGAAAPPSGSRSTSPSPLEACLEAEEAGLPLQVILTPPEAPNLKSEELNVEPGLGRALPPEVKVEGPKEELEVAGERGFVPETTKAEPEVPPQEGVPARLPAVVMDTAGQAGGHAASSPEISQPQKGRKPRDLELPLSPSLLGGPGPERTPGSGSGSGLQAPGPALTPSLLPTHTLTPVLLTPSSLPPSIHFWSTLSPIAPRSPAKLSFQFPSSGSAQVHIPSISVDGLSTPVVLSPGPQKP
How it was run: as §1

[3] = target: T3, GABPA (Homo sapiens, UniProt Q06546 1-454)
T3 sequence: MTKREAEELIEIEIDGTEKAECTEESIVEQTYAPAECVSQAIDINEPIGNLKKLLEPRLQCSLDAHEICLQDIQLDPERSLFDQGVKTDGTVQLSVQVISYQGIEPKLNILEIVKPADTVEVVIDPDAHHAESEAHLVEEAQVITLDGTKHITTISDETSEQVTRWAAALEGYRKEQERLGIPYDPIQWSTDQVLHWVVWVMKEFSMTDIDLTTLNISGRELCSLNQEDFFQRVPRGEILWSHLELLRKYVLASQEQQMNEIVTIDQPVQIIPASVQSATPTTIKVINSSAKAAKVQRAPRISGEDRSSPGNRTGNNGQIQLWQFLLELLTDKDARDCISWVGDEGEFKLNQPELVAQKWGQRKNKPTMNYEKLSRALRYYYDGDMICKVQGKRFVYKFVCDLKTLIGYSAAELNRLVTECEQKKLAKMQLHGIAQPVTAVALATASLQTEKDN
How it was run: as §1

[4] = target: T4, ERG (Homo sapiens, UniProt P11308 1-479)
T4 sequence: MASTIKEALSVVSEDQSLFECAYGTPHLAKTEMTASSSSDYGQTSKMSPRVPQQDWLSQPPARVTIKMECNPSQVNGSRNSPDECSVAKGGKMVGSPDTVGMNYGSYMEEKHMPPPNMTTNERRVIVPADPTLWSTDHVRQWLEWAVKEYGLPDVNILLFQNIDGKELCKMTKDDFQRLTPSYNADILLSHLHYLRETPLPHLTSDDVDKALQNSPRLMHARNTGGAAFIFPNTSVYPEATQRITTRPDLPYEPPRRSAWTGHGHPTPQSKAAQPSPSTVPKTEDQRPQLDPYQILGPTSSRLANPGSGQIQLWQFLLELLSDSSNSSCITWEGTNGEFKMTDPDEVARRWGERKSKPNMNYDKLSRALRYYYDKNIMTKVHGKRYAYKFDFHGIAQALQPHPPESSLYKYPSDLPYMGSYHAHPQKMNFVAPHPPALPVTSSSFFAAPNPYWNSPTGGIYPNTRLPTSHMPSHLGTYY
How it was run: as §1

[5] = target: ELF1 (Homo sapiens, UniProt P32519 1-619)
ELF1, sequence (P32519 whole entry): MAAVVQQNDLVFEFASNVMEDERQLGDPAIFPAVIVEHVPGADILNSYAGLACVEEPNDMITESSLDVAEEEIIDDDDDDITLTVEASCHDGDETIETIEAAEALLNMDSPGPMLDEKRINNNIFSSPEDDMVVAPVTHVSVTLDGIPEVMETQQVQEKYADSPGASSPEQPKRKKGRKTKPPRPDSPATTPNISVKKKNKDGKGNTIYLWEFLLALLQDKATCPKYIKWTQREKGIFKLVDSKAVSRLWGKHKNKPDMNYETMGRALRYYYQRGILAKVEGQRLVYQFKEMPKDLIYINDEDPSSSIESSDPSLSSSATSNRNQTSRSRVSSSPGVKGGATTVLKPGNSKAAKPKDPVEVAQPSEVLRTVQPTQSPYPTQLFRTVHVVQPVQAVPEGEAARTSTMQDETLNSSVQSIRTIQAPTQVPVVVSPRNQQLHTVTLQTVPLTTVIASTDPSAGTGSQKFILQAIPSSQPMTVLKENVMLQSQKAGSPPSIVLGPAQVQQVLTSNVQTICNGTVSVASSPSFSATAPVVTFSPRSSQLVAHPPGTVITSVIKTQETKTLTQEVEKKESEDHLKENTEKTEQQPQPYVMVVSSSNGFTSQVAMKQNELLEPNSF
How it was run: as §1

[6] = target: T5, EHF (Homo sapiens, UniProt Q9NZC4 1-300)
T5 sequence: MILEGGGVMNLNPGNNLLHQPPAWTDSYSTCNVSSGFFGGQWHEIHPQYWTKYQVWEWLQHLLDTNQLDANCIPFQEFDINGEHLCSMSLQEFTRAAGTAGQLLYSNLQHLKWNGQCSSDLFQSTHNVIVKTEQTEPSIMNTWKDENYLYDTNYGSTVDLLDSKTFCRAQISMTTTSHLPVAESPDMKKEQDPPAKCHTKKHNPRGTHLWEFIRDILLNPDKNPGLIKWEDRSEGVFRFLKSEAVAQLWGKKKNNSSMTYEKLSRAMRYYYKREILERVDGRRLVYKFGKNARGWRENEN
How it was run: as §1

[7] = target: SPI1 (Homo sapiens, UniProt P17947 1-270)
How it was run: as §1

[8] = target: SPIB (Homo sapiens, UniProt Q01892 1-262)
SPIB, sequence (Q01892 whole entry): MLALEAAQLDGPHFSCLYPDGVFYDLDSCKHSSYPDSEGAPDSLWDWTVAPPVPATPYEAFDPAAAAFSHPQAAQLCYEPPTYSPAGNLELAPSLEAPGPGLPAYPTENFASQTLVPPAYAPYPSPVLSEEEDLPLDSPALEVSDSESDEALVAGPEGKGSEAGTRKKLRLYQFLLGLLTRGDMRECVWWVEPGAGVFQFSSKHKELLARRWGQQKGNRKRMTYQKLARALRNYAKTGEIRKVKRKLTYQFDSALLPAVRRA
How it was run: as §1

[9] = target: T6, ELK3 (Homo sapiens, UniProt P41970 1-407)
T6 sequence: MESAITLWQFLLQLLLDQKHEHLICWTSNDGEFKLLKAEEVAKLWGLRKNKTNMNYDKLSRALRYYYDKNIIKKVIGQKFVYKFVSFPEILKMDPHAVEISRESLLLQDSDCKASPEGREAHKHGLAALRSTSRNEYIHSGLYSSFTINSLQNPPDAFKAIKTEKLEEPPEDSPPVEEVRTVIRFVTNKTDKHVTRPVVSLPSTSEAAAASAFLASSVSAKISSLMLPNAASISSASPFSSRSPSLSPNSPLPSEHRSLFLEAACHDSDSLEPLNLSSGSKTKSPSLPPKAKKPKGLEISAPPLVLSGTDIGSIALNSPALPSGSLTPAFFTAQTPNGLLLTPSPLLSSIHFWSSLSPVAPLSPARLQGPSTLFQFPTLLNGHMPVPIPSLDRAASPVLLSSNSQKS
How it was run: as §1

TTACAT
binding signal [1]: 1.3 fold enrichment (6-mer frequency, TF over GST control)
binding signal [2]: 1.27 fold enrichment (6-mer frequency, TF over GST control)
binding signal [3]: 1.38 fold enrichment (6-mer frequency, TF over GST control)
binding signal [4]: 1.31 fold enrichment (6-mer frequency, TF over GST control)
binding signal [5]: 1.31 fold enrichment (6-mer frequency, TF over GST control)
binding signal [6]: 1.43 fold enrichment (6-mer frequency, TF over GST control)
binding signal [7]: 1.3 fold enrichment (6-mer frequency, TF over GST control)
binding signal [8]: 1.3 fold enrichment (6-mer frequency, TF over GST control)
binding signal [9]: 1.36 fold enrichment (6-mer frequency, TF over GST control)
